# From PubChem BioAssay (EPA / NIEHS)
# Records with an inconclusive call do not appear. Active and inactive are the calls of the source. Rule for the calls, unless noted: active = hit-call score of the fitted dose curve at least 0.9, where 1 is the maximum; inconclusive = response in the unintended direction; inactive = score below 0.9.
# How the values were obtained:
# [1] = target: X-box-binding protein 1 (Homo sapiens) (UniProt P17861); test: ATG_Xbp1_CIS: Attagene CIS-FACTORIAL HepG2 Assay for human X-box Binding Protein 1 (XBP1) (AID 2282972; active = hit-call score of the fitted dose curve at least 0.9, where 1 is the maximum; inactive = score below 0.9); conditions: HepG2 XBP1 cis-element reporter, Attagene multiplex; actives raise or lower the signal
# X-box-binding protein 1 (Homo sapiens), sequence (P17861 whole entry, looked up): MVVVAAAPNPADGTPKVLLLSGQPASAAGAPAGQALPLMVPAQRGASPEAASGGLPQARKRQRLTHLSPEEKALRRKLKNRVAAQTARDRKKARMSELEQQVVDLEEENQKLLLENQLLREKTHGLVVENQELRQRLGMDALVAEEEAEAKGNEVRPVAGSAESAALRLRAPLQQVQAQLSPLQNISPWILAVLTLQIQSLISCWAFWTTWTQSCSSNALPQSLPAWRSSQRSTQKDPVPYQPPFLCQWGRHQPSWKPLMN
# In short: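 HepG2 cells transiently transfected with cis-regulated multiple reporter transcription units; endogenous transcription factor activity measured 24 hours after chemical dosing. Reporter mRNA quantified by RT-PCR, 6-FAM primer extension, HpaI digestion and capillary electrophoresis; bidirectional fitting versus DMSO.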
# [2] = ATG_M_19_TRANS: Attagene TRANS-FACTORIAL HepG2 Assay for M19 Transcription Factor (Internal Marker) (AID 2282974); conditions: HepG2 Attagene TRANS-FACTORIAL M19 internal marker reporter
# In short: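 After transfection of HepG2 with GAL4-UAS-driven reporter constructs, cells are dosed for 24 h. Total RNA is reverse-transcribed, reporter sequences PCR-amplified and labelled, then HpaI-digested and sized by capillary electrophoresis.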
# [3] = target: Hepatocyte nuclear factor 4-alpha (Homo sapiens) (UniProt P41235); test: ATG_HNF4a_TRANS: Attagene TRANS-FACTORIAL HepG2 Assay for human Hepatocyte Nuclear Factor 4 alpha (HNF4a) (AID 2282982); conditions: HepG2 HNF4a transactivation reporter, mRNA readout
# Hepatocyte nuclear factor 4-alpha (Homo sapiens), sequence (P41235 whole entry, looked up, the tested form may be a part): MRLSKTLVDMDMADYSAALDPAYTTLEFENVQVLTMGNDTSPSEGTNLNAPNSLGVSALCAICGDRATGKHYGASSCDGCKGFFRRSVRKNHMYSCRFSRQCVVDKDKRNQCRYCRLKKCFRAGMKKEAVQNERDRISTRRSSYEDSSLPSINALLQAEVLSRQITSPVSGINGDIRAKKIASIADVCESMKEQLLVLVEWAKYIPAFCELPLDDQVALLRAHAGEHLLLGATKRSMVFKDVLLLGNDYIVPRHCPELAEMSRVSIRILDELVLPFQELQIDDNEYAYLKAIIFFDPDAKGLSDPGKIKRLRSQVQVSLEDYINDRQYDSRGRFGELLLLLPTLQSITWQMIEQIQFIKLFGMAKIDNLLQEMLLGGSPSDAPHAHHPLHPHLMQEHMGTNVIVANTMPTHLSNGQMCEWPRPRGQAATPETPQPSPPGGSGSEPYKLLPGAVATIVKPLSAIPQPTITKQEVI
# In short: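 Gain-of-signal mRNA induction, relative to DMSO vehicle, was read after 24 h compound treatment of HepG2 cells bearing transfected GAL4-UAS reporters. Detection used RT-PCR, 6-FAM primer extension and capillary electrophoresis.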
# [4] = target: Glucocorticoid receptor (Homo sapiens) (UniProt P04150); test: ATG_GR_TRANS: Attagene TRANS-FACTORIAL HepG2 Assay for human Glucocorticoid Receptor (GR) (AID 2282978); conditions: HepG2 Attagene TRANS GR reporter, mRNA transcription;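 note: activators score as hits since higher reporter transcript over DMSO is fitted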
# Glucocorticoid receptor (Homo sapiens), sequence (P04150 whole entry, looked up): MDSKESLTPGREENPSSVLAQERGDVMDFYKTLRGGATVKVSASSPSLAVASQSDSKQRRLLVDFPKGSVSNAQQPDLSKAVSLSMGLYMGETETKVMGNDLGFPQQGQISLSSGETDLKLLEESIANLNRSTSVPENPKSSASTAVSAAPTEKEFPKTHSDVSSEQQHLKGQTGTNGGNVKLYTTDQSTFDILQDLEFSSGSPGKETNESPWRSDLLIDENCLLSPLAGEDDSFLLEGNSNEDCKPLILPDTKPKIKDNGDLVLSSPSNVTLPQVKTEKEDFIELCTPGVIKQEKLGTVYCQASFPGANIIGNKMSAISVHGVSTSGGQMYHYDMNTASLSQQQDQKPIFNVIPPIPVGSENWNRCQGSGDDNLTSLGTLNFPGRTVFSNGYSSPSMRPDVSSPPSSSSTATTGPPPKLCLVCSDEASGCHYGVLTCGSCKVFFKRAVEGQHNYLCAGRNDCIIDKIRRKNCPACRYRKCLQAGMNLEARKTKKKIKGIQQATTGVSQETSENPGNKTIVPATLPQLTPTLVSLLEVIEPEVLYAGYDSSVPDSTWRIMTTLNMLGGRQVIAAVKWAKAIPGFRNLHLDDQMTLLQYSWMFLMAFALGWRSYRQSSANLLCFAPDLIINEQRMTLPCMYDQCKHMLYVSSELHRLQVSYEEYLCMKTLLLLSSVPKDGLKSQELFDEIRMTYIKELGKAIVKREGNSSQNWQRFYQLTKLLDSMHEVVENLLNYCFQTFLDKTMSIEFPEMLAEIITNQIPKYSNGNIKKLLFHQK
# In short: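 Multiplexed TRANS reporter system, HepG2; 24 h exposure; RNA → oligo(dT) RT → reporter-specific PCR → 6-FAM primer extension → HpaI cut → CE fluorescence. Gain-of-signal vs DMSO.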
# [5] = target: Oxysterols receptor LXR-beta (Homo sapiens) (UniProt P55055); test: ATG_LXRb_TRANS: Attagene TRANS-FACTORIAL HepG2 Assay for human Liver X Receptor beta (LXRb) (AID 2282981); conditions: HepG2 Attagene TRANS GAL4-LXRb reporter, mRNA
# Oxysterols receptor LXR-beta (Homo sapiens), sequence (P55055 whole entry, looked up, the tested form may be a part): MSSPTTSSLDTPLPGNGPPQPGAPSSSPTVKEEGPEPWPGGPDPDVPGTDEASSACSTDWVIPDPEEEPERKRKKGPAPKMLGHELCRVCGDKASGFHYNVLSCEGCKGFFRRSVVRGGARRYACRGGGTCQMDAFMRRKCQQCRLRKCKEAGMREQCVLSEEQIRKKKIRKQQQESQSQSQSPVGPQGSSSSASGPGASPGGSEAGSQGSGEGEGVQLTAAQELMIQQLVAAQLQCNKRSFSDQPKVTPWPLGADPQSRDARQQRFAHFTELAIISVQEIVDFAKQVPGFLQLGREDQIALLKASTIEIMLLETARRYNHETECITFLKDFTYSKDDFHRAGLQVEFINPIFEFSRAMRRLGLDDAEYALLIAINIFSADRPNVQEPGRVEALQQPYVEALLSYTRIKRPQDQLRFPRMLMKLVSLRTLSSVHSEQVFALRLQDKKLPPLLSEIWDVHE
# In short: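 Gain-of-signal mRNA reporter endpoint, DMSO as negative control. Transiently transfected HepG2 cells carrying the NR-Gal4 chimera and GAL4-UAS reporter units were treated 24 h; transcripts quantified by RT-PCR and capillary electrophoresis fluorescence.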
# [6] = target: Oxysterols receptor LXR-alpha (Homo sapiens) (UniProt Q13133); test: ATG_LXRa_TRANS: Attagene TRANS-FACTORIAL HepG2 Assay for human Liver X Receptor alpha (LXRa) (AID 2282980); conditions: HepG2 Attagene TRANS reporter, LXRa transactivation
# Oxysterols receptor LXR-alpha (Homo sapiens), sequence (Q13133 whole entry, looked up, the tested form may be a part): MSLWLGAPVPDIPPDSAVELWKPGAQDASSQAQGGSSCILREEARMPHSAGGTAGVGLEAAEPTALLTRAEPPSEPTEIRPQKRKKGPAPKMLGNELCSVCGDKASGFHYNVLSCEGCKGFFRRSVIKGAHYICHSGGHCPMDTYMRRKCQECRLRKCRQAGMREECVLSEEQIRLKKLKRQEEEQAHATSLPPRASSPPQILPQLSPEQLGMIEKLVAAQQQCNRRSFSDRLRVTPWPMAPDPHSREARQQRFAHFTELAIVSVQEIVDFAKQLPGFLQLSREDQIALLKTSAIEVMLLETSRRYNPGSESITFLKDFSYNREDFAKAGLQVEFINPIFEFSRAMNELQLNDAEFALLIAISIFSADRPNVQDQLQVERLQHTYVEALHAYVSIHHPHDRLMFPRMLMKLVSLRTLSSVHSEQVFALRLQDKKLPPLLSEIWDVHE
# In short: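 In this multiplexed TRANS system, compounds act on HepG2 cells carrying GAL4-UAS reporter units and a receptor-GAL4 fusion for 24 h. Induced reporter RNA is amplified, fluorescently labelled and sized by capillary electrophoresis, with DMSO as baseline.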
# [7] = ATG_GAL4_TRANS: Attagene TRANS-FACTORIAL HepG2 Assay for GAL4 (Internal Marker) (AID 2282976); conditions: HepG2 Attagene TRANS GAL4 internal marker reporter
# In short: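 Liver HepG2 line bearing multiplexed GAL4-UAS reporter constructs; 24 h chemical treatment. Transcripts were quantified as fluorescent fragments on capillary electrophoresis after RT-PCR and HpaI cut, with activity fitted upward from DMSO.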
# [8] = target: Bile acid receptor (Homo sapiens) (UniProt Q96RI1); test: ATG_FXR_TRANS: Attagene TRANS-FACTORIAL HepG2 Assay for Farnesoid X Receptor (FXR) (AID 2282979); conditions: HepG2 Attagene TRANS FXR-GAL4 reporter transcription;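 note: hits raise reporter mRNA above DMSO so AC50 marks FXR activation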
# Bile acid receptor (Homo sapiens), sequence (Q96RI1 whole entry, looked up, the tested form may be a part): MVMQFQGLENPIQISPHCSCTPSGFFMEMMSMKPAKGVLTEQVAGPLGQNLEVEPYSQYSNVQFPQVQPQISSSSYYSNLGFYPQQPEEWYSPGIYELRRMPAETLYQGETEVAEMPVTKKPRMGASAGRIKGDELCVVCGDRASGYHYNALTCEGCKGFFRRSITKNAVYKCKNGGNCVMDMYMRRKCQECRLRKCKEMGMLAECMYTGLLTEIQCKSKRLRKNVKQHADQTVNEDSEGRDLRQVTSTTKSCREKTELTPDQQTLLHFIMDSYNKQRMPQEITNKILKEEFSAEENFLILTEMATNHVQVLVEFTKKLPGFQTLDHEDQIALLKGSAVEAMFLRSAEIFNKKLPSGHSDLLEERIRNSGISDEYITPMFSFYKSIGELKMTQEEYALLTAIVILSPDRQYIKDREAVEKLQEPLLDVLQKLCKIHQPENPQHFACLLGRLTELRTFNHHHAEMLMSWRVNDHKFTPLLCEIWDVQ
# In short: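 After 24 h chemical treatment of transfected HepG2 cells, GAL4-UAS reporter transcripts driven by an exogenous FXR-GAL4 fusion were measured by RT-PCR and capillary electrophoresis. Increases over DMSO were fitted.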
structure (smiles),measurement,setting,value
CC(Br)C(=O)O (stereo not drawn),outcome,[1],inactive
same,outcome,[2],inactive
same,outcome,[3],inactive
Nc1ccc(-c2ccc(N)c(Cl)c2)cc1Cl,outcome,[1],inactive
same,outcome,[2],inactive
same,outcome,[4],inactive
same,outcome,[5],inactive
same,outcome,[3],inactive
C1CCC(NC2CCCCC2)CC1,outcome,[1],inactive
same,outcome,[2],inactive
same,outcome,[6],inactive
CCCCCCCCc1ccc(O)cc1,outcome,[1],inactive
same,outcome,[2],inactive
same,outcome,[4],inactive
same,outcome,[5],inactive
same,outcome,[3],inactive
C=CCc1ccc(OC)cc1,outcome,[1],inactive
same,outcome,[7],inactive
same,outcome,[6],inactive
[O-][Cl+2]([O-])O,outcome,[1],inactive
same,outcome,[7],inactive
same,outcome,[6],inactive
same,outcome,[5],inactive
same,outcome,[3],inactive
C[C@]12CC[C@H](O)CC1=CC[C@@H]1[C@@H]2CC[C@]2(C)C(=O)CC[C@@H]12,outcome,[1],inactive
same,outcome,[2],inactive
same,outcome,[4],inactive
same,outcome,[5],inactive
COc1ccc(C=O)cc1,outcome,[1],inactive
same,outcome,[2],inactive
same,outcome,[6],inactive
same,outcome,[3],inactive
CCC(=O)c1ccccc1,outcome,[1],inactive
same,outcome,[7],inactive
same,outcome,[8],inactive
O=C(O)C(F)(F)C(F)(F)C(F)(F)C(F)(F)C(F)(F)C(F)(F)F,outcome,[1],inactive
same,outcome,[2],inactive
same,outcome,[8],inactive
same,outcome,[5],inactive
same,outcome,[3],inactive
Cc1ccc2ccccc2c1C,outcome,[1],inactive
same,outcome,[2],inactive
same,outcome,[5],inactive
CC(C)(c1ccccc1)c1ccc(O)c(C(C)(C)c2ccccc2)c1,AC50,[1],10.1 µM (active)
same,outcome,[2],inactive
same,outcome,[8],inactive
same,outcome,[6],inactive
CNC(=O)O/N=C/C(C)(C)S(C)=O (stereo not drawn),outcome,[1],inactive
same,outcome,[7],inactive
same,outcome,[4],inactive
same,outcome,[5],inactive
ClCc1cccnc1,AC50,[1],58.1 µM (active)
same,outcome,[2],inactive
same,outcome,[8],inactive
same,outcome,[6],inactive
same,outcome,[5],inactive
same,outcome,[3],inactive
CC(=[OH+])/C=C(/C)[O-].CC(=[OH+])/C=C(/C)[O-].CC(=[OH+])/C=C(/C)[O-].[Fe],outcome,[1],inactive
same,outcome,[2],inactive
same,outcome,[8],inactive
same,outcome,[6],inactive
same,outcome,[5],inactive
same,outcome,[3],inactive
